# Bioassay records from PubChem.
# L929 necroptosis = blocks zVAD induced death of L929 cells. L929 zVAD necroptosis rescue, ATP luminescence, 24 h; with zVAD 60 µM. viability rescue, % at 10 µM. 220,000 compounds, 0.38% hits;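 active means activation, scaled between plate controls, above about 75%, limit read from the data; inactive means activation under that limit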
# TNF necrop inh = inhibitors of TNF-alpha induced necroptosis in Jurkat FADD-/- cells | Jurkat FADD-/- TNF necroptosis rescue, ATP luminescence, 24 h; 0 = TNF only, 100 = no-TNF cells | activation (protection from cell death), % at 10 µM | 220,000 compounds, 0.068% hits | AID 463075;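 active means activation, meaning protection from cell death, of at least 50% relative to plate controls; inactive means activation below 50%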;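 further: necroptosis triggered by 40 ng/mL TNF-alpha added together with compound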
# S1P4 antagonist = antagonists of human S1P4 receptor. O95977. S1P4-expressing cells, antagonist mode, reporter read-out. inhibition, % at 4.98 µM. 220,000 compounds, 0.26% hits. AID 1510; in the data active means inhibition above about 29%
# Target sequence (O95977 whole entry, looked up): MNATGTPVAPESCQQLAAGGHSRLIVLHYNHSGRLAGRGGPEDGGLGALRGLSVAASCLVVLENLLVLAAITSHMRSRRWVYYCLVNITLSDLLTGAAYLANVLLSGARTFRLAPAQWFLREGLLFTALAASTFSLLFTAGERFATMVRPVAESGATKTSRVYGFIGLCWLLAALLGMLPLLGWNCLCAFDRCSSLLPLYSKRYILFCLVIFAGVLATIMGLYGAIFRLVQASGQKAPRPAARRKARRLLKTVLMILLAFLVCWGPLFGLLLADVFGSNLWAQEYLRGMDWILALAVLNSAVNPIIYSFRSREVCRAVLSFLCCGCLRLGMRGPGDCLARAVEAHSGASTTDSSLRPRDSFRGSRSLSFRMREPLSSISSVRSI
# Hsp70 activator = transcriptional activators of Hsp70 | AID 1203 | 200,000 compounds, 0.04% hits | activation, % at 10 µM | HeLa Hsp70 promoter luciferase reporter, luminescence; scaled: vehicle 0, proteasome-inhibitor control 100%;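 active means activation above the mean across all tested compounds plus 3 SD, cutoff set per campaign, cut at about 5.5% in these data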
# S1P4 agonist = activates the human S1P4 receptor | O95977 | S1P4-expressing cell line, agonist reporter assay | activation, % at 4.98 µM | 220,000 compounds, 0.35% hits; in the data active means activation above about 11%
# HSV augment = HSV replication enhancement | HSV replication augmentation in cells, fold increase | maximum fold increase | 220,000 compounds, 0.005% hits; in the data active means maximum fold increase above about 1.5; inconclusive means no clear call, values can overlap the other calls; tested in PC3 cells
# S1P4 antag conf = confirmation of human S1P4 receptor antagonists | inhibition, % at 4.98 µM | AID 1524 | shares compounds with S1P4 antagonist | S1P4-expressing cell line, antagonist mode, reporter read-out | 520 compounds, 71% hits; in the data active means inhibition above about 30%
# S1P1 antagonist = human S1P1 antagonism as S1P4 antagonist counter-screen | inhibition, % at 4.98 µM | 520 compounds, 37% hits | shares compounds with S1P4 antagonist | cell-based S1P1 antagonist counterscreen, inhibition; in the data active means inhibition above about 40%;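 further: receptor stimulated with S1P near its EC80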
# Numbers stand for hits; n = inactive; u = inconclusive; x = no result given. Compounds with a hit are over-represented: about 1% of the library has one in this group of screens.
SMILES,L929 necroptosis,TNF necrop inh,S1P4 antagonist,Hsp70 activator,S1P4 agonist,HSV augment,S1P4 antag conf,S1P1 antagonist
CCC(=O)OCCNc1cc(Sc2nc3ccccc3s2)c2nonc2c1[N+](=O)[O-],n,n,n,n,n,n,x,x
Cc1cc(C)n2c(SCC(=O)N(C)C3CCCCC3)nnc2n1,n,n,n,n,n,n,x,x
CCOC(=O)C1CCN(C(=O)c2cccnc2Cl)CC1,n,n,n,n,n,n,x,x
O=C(NCc1cccnc1)/C(=C/c1ccc(-c2ccc(Cl)cc2)o1)S(=O)(=O)c1ccccc1,n,n,48.8,n,n,n,101.0,43.0
Cc1ccc(Nc2nc(-c3c(C)nc4ncccn34)cs2)cc1,n,n,n,n,n,n,x,x
COc1ccc(OC)c(C2C3=C(CCCC3=O)Nc3nnnn32)c1 (stereo not drawn),n,n,n,n,n,n,x,x
Cc1cc(C)c(C)c(OCc2nc(-c3cccnc3)no2)c1,n,n,30.0,n,n,n,n,n
Cc1cccc(OCC(=O)NNC(=O)Nc2cccc(Cl)c2)c1C,n,n,n,n,n,n,x,x
O=S1(=O)Nc2c(ccc3cccnc23)-c2ccccc21,n,n,49.6,n,n,n,95.0,88.8
CCN(CC)S(=O)(=O)c1ccc(C(=O)N(c2ccc(C)cc2)C2C=CS(=O)(=O)C2)cc1 (stereo not drawn),n,n,n,n,n,n,x,x
CN1C(=O)C2(c3ccccc31)c1c(oc3ccccc3c1=O)C(=O)N2CCO (stereo not drawn),n,n,n,x,n,n,x,x
O=C(Nc1ccccc1)Nc1cc(Cl)cc(Cl)c1,n,n,n,n,n,n,x,x
Cc1cc(NC(=O)CN2CCC(C)CC2)no1,n,n,n,n,n,n,x,x
Cc1cc(C)c(C(=O)Nc2ccc(Br)c(C(F)(F)F)c2)c(C)c1,n,n,29.5,n,n,n,53.1,n
CCC(C(=O)c1ccccc1)P(=O)(NN)c1ccccc1 (stereo not drawn),n,n,n,x,n,n,x,x
N#CCCCCN1CCCC1,n,n,n,x,n,n,x,x
O=C(NCc1cccnc1)/C(=C\c1ccc(-c2ccc(Br)cc2)o1)S(=O)(=O)c1ccccc1,n,n,51.7,n,n,n,105.6,64.5
COc1ccccc1C(=O)OCc1nc(N)nc(Nc2ccccc2C)n1,n,n,107.0,n,n,n,n,n
Cc1ccc(NC(=O)C2=C(c3ccccc3)S(=O)(=O)CCS2(=O)=O)cc1,n,n,45.2,n,n,n,108.3,n
CCC(=O)OCCNc1cc(Sc2nc3ccccc3[nH]2)c2nonc2c1[N+](=O)[O-],n,n,36.0,n,n,n,110.5,n
COc1ccc(CNCc2cccc(Oc3ccccc3)c2)cc1,n,n,n,n,n,n,x,x
S=c1[nH]nc(-c2cc(-c3ccccc3)n[nH]2)n1/N=C/C(Br)=C/c1ccccc1,n,n,34.8,x,n,n,66.2,n
CCCCOc1ccc(C(=O)N/C(=C/C=C/c2ccccc2)C(=O)NCCO)cc1,n,n,n,n,n,n,x,x
O=S(=O)(C/C(=C/CO)S(=O)(=O)c1ccccc1)c1ccccc1,n,n,40.4,14.7,n,n,87.3,n
Cc1cc2nc(/N=C(\N)NC(=O)C(C)C)nc(C)c2cc1C,n,n,n,x,n,n,x,x
SMILES,L929 necroptosis,TNF necrop inh,S1P4 antagonist,Hsp70 activator,S1P4 agonist,HSV augment,S1P4 antag conf,S1P1 antagonist
Cc1nc2c(=O)n(C)c(=O)n(C)c2nc1Cl,n,n,49.0,n,n,n,93.9,50.5
Cc1cc2oc(C(=O)Nc3c(C)n(C)n(-c4ccccc4)c3=O)c(C)c2cc1C,n,n,30.2,n,n,n,61.1,47.7
O=C(Nc1ccc(F)cc1)c1nn(-c2ccccc2)c(=O)cc1Cl,n,n,45.5,n,n,n,74.7,71.0
O=C(/C=C/c1cn(CC(O)CN2CCCCC2)c2ccccc12)c1cccs1 (stereo not drawn),n,n,30.5,n,n,x,52.5,45.5
CCCN(CCC)CC(O)Cn1cc(/C=C/C(=O)c2ccccc2)c2ccccc21 (stereo not drawn),n,n,n,n,n,n,x,x
CCCCc1ccc(S(=O)(=O)N2CCN(C(=O)c3ccco3)CC2)cc1,n,n,n,n,n,n,x,x
O=C(/C=C/c1ccccc1[N+](=O)[O-])c1ccccc1Br,n,n,36.3,n,n,n,79.0,n
COc1ccc(OCCOc2ccc(C)nc2[N+](=O)[O-])cc1,n,n,n,n,n,n,x,x
O=C(Nc1ccccc1)Nc1cc(OCC(F)(F)F)cc(OCC(F)(F)F)c1,n,n,101.0,n,n,n,112.2,n
O=C(Nc1ccccc1N1CCCC1)c1cc2ccccc2o1,n,n,n,n,n,x,x,x
CCCN(CCC)CC(O)Cn1cc(/C=C/C(=O)c2cccs2)c2ccccc21 (stereo not drawn),n,n,34.3,n,n,x,58.6,74.5
Cn1c(=O)c2nc(NCc3ccccc3)cnc2n(C)c1=O,n,n,n,n,n,x,x,x
c1ccc(-c2csc(Nc3ncccn3)n2)cc1,n,n,n,n,n,n,x,x
COc1ccc(OC)c2c1C(=O)C(Cl)=C(Cl)C2=O,n,n,55.6,x,n,n,107.2,73.8
Cc1cc(C)nc(S/C=C/C(=O)c2ccccc2F)n1,n,n,42.9,x,n,n,77.8,n
Cc1ccc2c(C)c(C(=O)Nc3c(C)n(C)n(-c4ccccc4)c3=O)oc2c1C,n,n,29.1,n,n,n,61.4,n
O=C(Nc1cccc(-c2nc3ccccc3s2)c1)c1cc(-n2cnnc2)ccc1Cl,n,n,30.8,n,n,n,n,n
CCN(Cc1ccccc1)C(=O)CS(=O)(=O)c1ccccc1,n,n,n,n,n,n,x,x
O=c1[nH]n(-c2cccc3cccnc23)c(=O)c2ccccc12,n,n,n,n,n,n,x,x
COc1ccccc1Nc1nc(Cl)nc(Nc2ccccc2OC)n1,n,n,n,n,n,n,x,x
CC(=O)c1sccc1NC(=O)CC(C)(C)CC(=O)O,n,n,n,x,n,n,x,x
CC(C)c1nnc(NC(=O)CCS(=O)(=O)c2nc(-c3cccs3)cc(C(F)(F)F)n2)s1,n,n,50.0,n,n,n,108.7,53.9
COc1ccc(OC)c2c1C(=O)c1ccccc1C2=O,n,n,n,n,n,n,x,x
